Screening data deposited in PubChem BioAssay by National Center for Advancing Translational Sciences (NCATS).
A selection: hits, their analogues and other compounds. The true share with any hit is near 8.5%.
NPSR antagonist = antagonists of human neuropeptide S receptor cAMP signaling | Q6W5P4 | CHO-NPSR cells, cAMP TR-FRET, antagonist mode | Potency, µM (doses to about 38.3 µM), actives largely listed as inhibitors | 220,000 tested, 1% active | AID 1461; also: nearly all actives have a fitted effect of over 50% in size
Coupling enz = coupling enzyme interference in Giardia aldolase counter-screen; coupling enzyme system counterscreen, AmpLite Red fluorescence; activity change, negative = inhibition, % at 58.2 µM, hits read low; 290,000 tested, 0.67% active; AID 2472; in the data active = activity change below about -30%
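Coupling enzymes only (glyceraldehyde-3-phosphate) + compound, at 57.5 uM final, 10 min RT; add substrate/coupling/AmpLite Red mix, 20 min RT; fluorescence ex 525/em 598 nm. Actives flag coupling-system interference.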
KDM4E inh = inhibitors of human JMJD2E histone demethylase. 230,000 tested, 1.6% active. Potency, µM (highest dose often 57.1 µM), actives largely listed as inhibitors. B2RXH2. JMJD2E catalytic domain, FDH-coupled NADH fluorescence (FDH is formaldehyde dehydrogenase). AID 2147; active = well fitted inhibition curve with a large enough effect, not every such curve was filed as active; inconclusive = small, poorly fitted or top-dose-only effect, or another doubt; inactive = no such curve, though single readings can be large or run the other way; also: nearly all actives have a fitted effect of over 50% in size
Target sequence (B2RXH2 1-337 limits assumed): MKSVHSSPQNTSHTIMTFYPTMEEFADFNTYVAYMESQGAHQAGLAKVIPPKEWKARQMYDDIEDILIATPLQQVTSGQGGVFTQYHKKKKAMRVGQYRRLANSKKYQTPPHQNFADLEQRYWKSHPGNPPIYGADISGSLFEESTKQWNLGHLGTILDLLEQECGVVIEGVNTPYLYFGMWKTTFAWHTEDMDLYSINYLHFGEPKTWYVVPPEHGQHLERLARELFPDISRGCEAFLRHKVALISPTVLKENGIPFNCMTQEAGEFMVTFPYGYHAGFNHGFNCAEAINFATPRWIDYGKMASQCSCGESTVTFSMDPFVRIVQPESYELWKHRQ
RGS12 GoLoco inh = blocks human Gai1 binding to RGS12 GoLoco peptide, red readout; 230,000 tested, 0.44% active; AID 880; Gai1:RGS12 GoLoco peptide FP, rhodamine, 10 min; Potency, µM (titrated, usually from 61.6 µM), actives largely listed as inhibitors; active = well fitted inhibition curve with a large enough effect, not every such curve was filed as active; inactive = no such curve, though single readings can be large or run the other way; also: nearly all actives have a fitted effect of over 30% in size
Target sequence (P63096 whole entry, looked up): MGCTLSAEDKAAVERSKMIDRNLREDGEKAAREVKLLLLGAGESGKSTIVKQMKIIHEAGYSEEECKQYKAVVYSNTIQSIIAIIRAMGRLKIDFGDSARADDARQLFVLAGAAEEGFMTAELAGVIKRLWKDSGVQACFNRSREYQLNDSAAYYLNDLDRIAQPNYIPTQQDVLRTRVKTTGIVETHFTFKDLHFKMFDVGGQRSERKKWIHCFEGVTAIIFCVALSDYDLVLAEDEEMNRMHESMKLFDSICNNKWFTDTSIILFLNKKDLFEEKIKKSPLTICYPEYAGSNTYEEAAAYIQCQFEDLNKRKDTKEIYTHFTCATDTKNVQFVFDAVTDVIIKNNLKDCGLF
ALDH1A1 inh = inhibitors of human aldehyde dehydrogenase 1A1; P00352; Purified ALDH1A1, NADH fluorescence, propionaldehyde substrate; Potency, µM (doses to about 75.3 µM), most hits filed as inhibitors; 220,000 tested, 7.3% active; active = well fitted inhibition curve with a large enough effect, not every such curve was filed as active; inconclusive = small, poorly fitted or top-dose-only effect, or another doubt; inactive = no such curve, though single readings can be large or run the other way
Sfp inh = inhibitors of Bacillus subtilis Sfp phosphopantetheinyl transferase. Q9F4F7. Biochemical Sfp PPTase activity, qHTS. 310,000 tested, 3.5% active. Potency, µM, hits mostly inhibitors. AID 1490;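 also: the enzyme is Sfp with the accession as filed and its product quenches rhodamine fluorescence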
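After 15 min at room temperature with compound, 15 nM Sfp received 5 uM rhodamine-CoA plus 12.5 uM BHQ-2-ybbR (50 mM Hepes pH 7.6, 10 mM MgCl2). Rate came from the fluorescence difference over 30 min, ex 525/em 598 nm.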
A number is an active result. Unless noted, calls follow the shape of the dose curve; as a rule, active = well fitted curve in the direction sought with a large enough effect; inconclusive = small, poorly fitted or top-dose-only effect, or another doubt; inactive = no such curve, though single readings can be large; an effect the other way counts as inactive or inconclusive.

Screening NC(=O)c1ccc(NC(=O)CSc2nnc(-c3ccccn3)n2N)cc1 returned NPSR antagonist inactive, Coupling enz inactive, KDM4E inh inactive, RGS12 GoLoco inh inactive, ALDH1A1 inh inactive and Sfp inh inactive.
For Cc1ccc(N2CCN(c3ccc(C)cc3)C2c2ccncc2)cc1 the results were NPSR antagonist inconclusive, Coupling enz inactive, KDM4E inh inactive, RGS12 GoLoco inh inactive, ALDH1A1 inh inactive and Sfp inh 44.7µM.
For CC(C)(C)c1ccc(C(=O)NNc2ncccc2-n2cccc2)cc1 the results were NPSR antagonist inactive, Coupling enz inactive, KDM4E inh inactive, RGS12 GoLoco inh inactive, ALDH1A1 inh inactive and Sfp inh inactive.
`Cc1ccc(CCC(=O)Nc2ccc(S(N)(=O)=O)cc2)o1` gave NPSR antagonist inactive, Coupling enz inactive, KDM4E inh inconclusive, RGS12 GoLoco inh inactive, ALDH1A1 inh 14µM and Sfp inh 5µM.
Screening CO/N=C(/C(=O)N[C@@H]1C(=O)N2C(C(=O)O)=C(CSc3nnnn3C)CS[C@H]12)c1csc(N)n1 returned Sfp inh inactive.
Cc1cc(C2=NNC(=Nc3ccccc3)SC2)c(C)n1C was read as NPSR antagonist inactive, Coupling enz inactive, KDM4E inh inconclusive, RGS12 GoLoco inh inactive, ALDH1A1 inh inconclusive and Sfp inh 32µM.
Screening CC(C)(C)N1C(=O)c2ccc(C(=O)NCc3ccco3)cc2C1=O returned NPSR antagonist inactive, Coupling enz inactive, KDM4E inh inactive, RGS12 GoLoco inh inactive, ALDH1A1 inh 8.9µM and Sfp inh inactive.
CCOC(=O)CSc1ccc(S(=O)(=O)N2CCCCC2)cc1[N+](=O)[O-] was read as NPSR antagonist inactive, Coupling enz inactive, KDM4E inh inactive, RGS12 GoLoco inh inactive, ALDH1A1 inh inactive and Sfp inh inactive.
COc1ccc(N=Nc2[nH]c3ccc(C)cc3c2O)cc1 was read as NPSR antagonist inactive, Coupling enz inactive, KDM4E inh inactive, RGS12 GoLoco inh 3.16µM, ALDH1A1 inh inactive and Sfp inh inactive.
Screening CN(C)S(=O)(=O)c1cccc(C(=O)Nc2cc3c(cc2C(=O)O)OCCCO3)c1 returned Coupling enz inactive and Sfp inh inactive.
For COc1ccc(C(=O)/C=C/C(=O)N(CC(=O)NC2CCCCC2)Cc2ccccc2)c(O)c1 the results were NPSR antagonist inconclusive, Coupling enz inactive, KDM4E inh inactive, RGS12 GoLoco inh inactive, ALDH1A1 inh inconclusive and Sfp inh 1.8µM.
For Cc1cccc(/C(N)=N/OC(=O)COc2ccc(Cl)cc2)c1 the results were NPSR antagonist inactive, Coupling enz inactive, KDM4E inh inactive, RGS12 GoLoco inh inactive, ALDH1A1 inh inactive and Sfp inh inactive.
For Cn1c(Cc2csc(N)n2)nnc1SCC(=O)NCc1ccccc1 the results were NPSR antagonist inactive, Coupling enz inactive, KDM4E inh inactive, RGS12 GoLoco inh inactive, ALDH1A1 inh 28.2µM and Sfp inh inconclusive.
For Cc1ccc2cccc(NC(=S)NC(=O)c3ccnn3C)c2n1 the results were NPSR antagonist inactive, Coupling enz inactive, KDM4E inh inactive, RGS12 GoLoco inh inactive, ALDH1A1 inh 10µM and Sfp inh inconclusive.
`O=C(c1ccccc1)N1CCN(Cc2ccccc2)CC1` gave NPSR antagonist inactive, Coupling enz inactive, KDM4E inh inconclusive, RGS12 GoLoco inh inactive, ALDH1A1 inh inconclusive and Sfp inh inactive.
For COC(=O)C1CCN(c2cc(=O)n(C3CCCCC3)c(=O)[nH]2)CC1 the results were NPSR antagonist inactive, Coupling enz inactive, KDM4E inh inactive, RGS12 GoLoco inh inactive, ALDH1A1 inh inconclusive and Sfp inh inactive.
O=[N+]([O-])c1ccc(/C=N/NC2=NS(=O)(=O)c3ccccc32)cc1 was read as NPSR antagonist inactive, Coupling enz inactive, KDM4E inh inactive, RGS12 GoLoco inh inactive, ALDH1A1 inh inactive and Sfp inh inactive.
`CC(C)S(=O)(=O)C1=NSC2=NC(=O)/C(=C\c3ccc(-c4ccccc4)o3)C(=N)N21` gave NPSR antagonist inactive, Coupling enz inactive, KDM4E inh inactive, RGS12 GoLoco inh inactive, ALDH1A1 inh inactive and Sfp inh inactive.
`CC(=O)N(c1cccc(C)c1)C1SC(=O)N(c2ccccc2)C1=O` (stereo not drawn) gave NPSR antagonist inactive, Coupling enz inactive, KDM4E inh inactive, ALDH1A1 inh 8.91µM and Sfp inh inactive.
Screening CCCc1nc2oc3cc(OC)ccc3c(=O)c2c(=O)n1Cc1ccco1 returned NPSR antagonist inactive, Coupling enz inactive, KDM4E inh inactive, RGS12 GoLoco inh inactive, ALDH1A1 inh inconclusive and Sfp inh 32µM.
Screening COc1ccc(C/C(C)=N/NC(=S)Nc2ccc(C)c(C)c2)cc1 returned NPSR antagonist inactive, Coupling enz inactive, KDM4E inh inactive, ALDH1A1 inh 24µM and Sfp inh inactive.
`C=C[C@@]1(C)CC[C@H]2C(=CC[C@@H]3[C@]2(C)CCC[C@@]3(C)C(=O)O)C1` gave Coupling enz inactive and Sfp inh inactive.
For C/C(=N\NC(=O)CNc1cccc(Cl)c1C)c1cccs1 the results were NPSR antagonist inactive, Coupling enz inactive, KDM4E inh inactive, RGS12 GoLoco inh inactive, ALDH1A1 inh inactive and Sfp inh inactive.
O=S(=O)(Nc1ccc(Cl)cc1)c1ccc2c(c1)CCO2 was read as NPSR antagonist inactive, Coupling enz inactive, KDM4E inh inactive, RGS12 GoLoco inh inactive and Sfp inh inactive.
`Cc1cc(NC(=O)C(C)SCC(=O)OCc2c(Cl)cccc2Cl)no1` (stereo not drawn) gave Coupling enz inactive and Sfp inh inactive.
`COc1ccc(N2C(=O)CC(Sc3ccccc3C(=O)O)C2=O)c([N+](=O)[O-])c1` (stereo not drawn) gave NPSR antagonist inactive, Coupling enz inactive, KDM4E inh inactive, RGS12 GoLoco inh inactive, ALDH1A1 inh 1µM and Sfp inh 14µM.
For COc1cccc(NC(=O)C2CCC(CNS(=O)(=O)c3cccs3)CC2)c1 (stereo not drawn) the results were NPSR antagonist inactive, Coupling enz inactive, KDM4E inh inactive, RGS12 GoLoco inh inactive, ALDH1A1 inh 12.6µM and Sfp inh inactive.
CCOCCCNC(=O)c1cc(Cl)c(NC(=O)C2=C(C)OCCS2)cc1OC was read as Coupling enz inactive and Sfp inh inactive.
For Cc1ccc(CN(CC(=O)N/N=C/c2ccccc2[N+](=O)[O-])S(=O)(=O)c2ccc(C)cc2)cc1 the results were NPSR antagonist inconclusive, Coupling enz inactive, KDM4E inh inactive, RGS12 GoLoco inh inactive, ALDH1A1 inh inconclusive and Sfp inh inactive.
